In PubChem BioAssay AID1159580 (chemical genetic matrix, 2015):
The campaign covered roughly 5,500 compounds. About 2,000 (36%) were called active. Roughly 18% stayed inconclusive and do not appear here. Rule as the data show it: active = normalized growth mostly below about 0.91 (no sharp cut-off); inconclusive = no clear call, values can overlap the other calls; inactive = mostly above about 0.92. This is one part of the list.

Assay: chemical genetic growth profiling, strain panel (AID 1159580);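 also: tested at 20 µM; growth read once vehicle control cultures reached saturation at 30 °C; 1 = growth at the plate median or of vehicle wells; lower values mean less growth of the strain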
Conditions: S. cerevisiae deletion strains, growth OD

Measured: normalized growth

COc1ccc(/C=C2\CC/C(=C\c3ccc(OC)c(OC)c3)C2=O)cc1OC
inactive: locus YAL013W, strain DEP1, active compounds read low 0.988 | locus YBR229C, strain ROT2, active compounds read low 0.998 | locus YCL061C, strain MRC1, active compounds read low 0.996 | locus YDL101C, strain DUN1, active compounds read low 0.974 | locus YDL134C, strain PPH21, active compounds read low 1.02 | locus YDR150W, strain NUM1, active compounds read low 0.904 | locus YEL061C, strain CIN8, active compounds read low 0.986 | locus YGR078C, strain PAC10, active compounds read low 0.978 | locus YGR229C, strain SMI1, active compounds read low 1 | locus YHR030C, strain SLT2, active compounds read low 0.902 | locus YHR087W, strain rtc3, active compounds read low 0.977 | locus YJL187C, strain SWE1, active compounds read low 1.01 | locus YJR043C, strain POL32, active compounds read low 0.966 | locus YJR075W, strain HOC1, active compounds read low 1.03 | locus YLR039C, strain RIC1, active compounds read low 0.936 | locus YLR058C, strain SHM2 (second series), active compounds read low 1.01 | locus YLR085C, strain ARP6, active compounds read low 0.989 | locus YLR262C, strain YPT6, active compounds read low 0.964 | locus YML094W, strain GIM5, active compounds read low 1.03 | locus YMR219W, strain ESC1, active compounds read low 0.995 | locus YMR263W, strain SAP30, active compounds read low 0.973 | locus YMR307W, strain GAS1, active compounds read low 0.817 | locus YNL128W, strain TEP1, active compounds read low 0.997 | locus YNL153C, strain GIM3, active compounds read low 0.989 | locus YNL298W, strain CLA4 (second series), active compounds read low 0.987 | locus YNL322C, strain KRE1, active compounds read low 0.999 | locus YNR030W, strain Alg12, active compounds read low 0.974 | locus YPL055C, strain LGE1, active compounds read low 0.907 | locus YPL241C, strain CIN2, active compounds read low 0.974 | locus YPR135W, strain CTF4, active compounds read low 0.919
